The source made the active and inactive calls.

Drawing on PubChem BioAssay, this text covers z-score for 25 molecules.

This test is described as follows: ATP-based viability of Huh7 replicon cells – cell-based, CellTiter-Glo luminescence, basal, 48 h, cytotoxicity control for HCV replication inhibitor project, primary screen (AID 1143).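 Also: Huh7 hepatoma cells carrying a hepatitis C replication reporter with no stimulus; test concentration not given here.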 The conditions noted are these: higher = more signal, called active from +8 up or from −8 down. (Replicon systems follow genome replication, usually without infectious particles.)
Take `C=CCC(OC(C)=O)[C@@H]1[C@@H](N(Cc2cccc3ccccc23)C(=O)c2cccc3ccccc23)c2cc(OCCCO)ccc2N1C(=O)c1ccc2ccccc2n1` (stereo not given in full): the z-score is -1.66 (inactive).

Consider `COc1ccc(C(O)C2C=CC3C(=O)NC(=O)C3N2Nc2ccccn2)cc1OCc1ccccc1` (stereo not given), for which the z-score is 0.716 (inactive).

On to `CCCN1C(=O)[C@@]2(CCC(=O)OC(C)(C)C)N=C(c3ccc(OCCCO)cc3)O[C@H]2c2ccccc21`, for which the z-score is -4.47 (inactive).

On to `COc1cccc(C(=O)O[C@H]2CC[C@]3(C)C4=C(CCC3C2(C)C)[C@]2(C)CC[C@H]([C@H](C)CCCC(C)C)[C@@]2(C)CC4)c1` (stereo not given in full), for which the z-score is -1 (inactive).

Consider `COc1cc2c(cc1OC)CN(C(=O)[C@@H]1[C@H]3C(=O)O[C@H](c4ccccc4)[C@H](c4ccccc4)N3[C@H](c3ccccc3OCCO)[C@@]13C(=O)Nc1ccc(C#CCNC(N)=O)cc13)CC2`, for which the z-score was -2 (inactive).

Consider `CN(C)CCCCNC(=O)[C@H]1C[C@H]2C(=O)N[C@@H](Cc3ccccc3)C(=O)N2[C@H]1c1ccc(O)cc1`, for which the z-score was -2.14 (inactive).

For `COc1ccc(CCN2C(=O)[C@@]3(Cc4ccccc42)c2ccccc2C(=O)N(Cc2ccccc2Cl)[C@H]3c2ccc(CO)cc2)cc1`, the z-score is -1.7 (inactive).

On to `CCCCCCCCCCC(O)C1C=CC2C(=O)N(Cc3ccccc3)C(=O)C2N1n1cnnc1` (stereo not given), for which the z-score is -4.02 (inactive).

`COCCOC(=O)N1C(=O)[C@@]2(c3cc(C#CCC(C(=O)OC)C(=O)OC)ccc31)[C@H](C(=O)N1CCN(c3ncccn3)CC1)[C@H]1C(=O)O[C@H](c3ccccc3)[C@H](c3ccccc3)N1[C@@H]2c1ccc(OCCO)cc1`: the z-score is -3.18 (inactive).

For the molecule `C=C(COC)C(=O)CC[C@@H](OC(=O)c1cccnc1)c1ccc(CO)o1`, the z-score is -0.336 (inactive).

Turning to `C=C[C@@H](COC(C)=O)N(Cc1ccc([N+](=O)[O-])cc1)S(=O)(=O)c1ccc(Br)cc1`, the z-score is -1.97 (inactive).

For `O=C1O[C@@H](c2ccccc2)[C@@H](c2ccccc2)N2[C@@H](c3ccc(O)cc3)[C@]3(C(=O)Nc4ccc(C#CC5(O)CCCCCC5)cc43)[C@@H](C(=O)N3CCCCCCC3)[C@H]12`, the z-score is -2.41 (inactive).

As for `COC(=O)C[C@@H]1C[C@H](C)[C@]2(O1)C(=O)N(Cc1ccccc1)c1ccc(NC(C)=O)cc12`, the z-score is -0.578 (inactive).

With `CC(C)(C)N1CC=CC23O[C@@H]4C=CCOC(=O)[C@@H]4[C@H]2C(=O)N(CCCCCO)[C@@H]3C1=O` (stereo not given in full), the z-score is 0.228 (inactive).

Take `C=CCN1C(=O)[C@]2(O[C@H](CCO)[C@@H]([Si](C)(C)c3ccc(OC)cc3)[C@@H]2C)c2cc(NC(=O)[C@H](C)O)ccc21`: the z-score was -6.12 (inactive).

Take `C=CC(=C)C1=CCO[C@@H]1[C@H]1CCCN1S(=O)(=O)c1ccccc1[N+](=O)[O-]`: the z-score is -0.169 (inactive).

Turning to `COc1ccc(NN2C(C(O)c3ccc(OC)c(OCc4ccccc4)c3)C=CC3C(=O)N(C4CCCCC4)C(=O)C32)cc1` (stereo not given), the z-score was -2.17 (inactive).

As to `[N-]=[N+]=NCc1ccccc1[C@@H]1OC(c2ccc(OCCCO)cc2)=N[C@]1(Cc1ccccc1)C(=O)N1CCCCC1`, the z-score was -3.77 (inactive).

Consider `CC(C)(C)N1CC=CC23O[C@@H]4/C=C\CCCOC(=O)C4[C@H]2C(=O)N(CCO)[C@@H]3C1=O` (stereo not given in full), for which the z-score is 0.0369 (inactive).

As to `O=C1O[C@H](c2ccccc2)[C@H](c2ccccc2)N2[C@H]1[C@@H](C(=O)O)[C@]1(C(=O)Nc3ccc(C#CC4=CCCCC4)cc31)[C@H]2c1ccc(OCCO)cc1`, the z-score was -1.89 (inactive).

Take `COC(=O)C[C@H]1O[C@]2(C(=O)N(Cc3ccccc3)c3ccc(NC(C)=O)cc32)[C@@H](C)[C@@H]1[Si](C)(C)c1ccc(OC)cc1`: the z-score was -0.796 (inactive).

Consider `CC(C)CNC(=O)[C@@H]1c2ccccc2C(=O)N(Cc2cc(C(F)(F)F)cc(C(F)(F)F)c2)[C@H]1c1ccc(CO)cc1`, for which the z-score was -1.51 (inactive).

With `COc1ccccc1CN1C(=O)c2ccccc2[C@@H](C(=O)NCCN2CCOCC2)[C@@H]1c1ccc(CO)cc1`, the z-score is -0.916 (inactive).

As to `NCCCCCCNC(=O)[C@H]1C[C@H]2C(=O)NCC(=O)N2[C@H]1c1cccc(OCCO)c1`, the z-score is 0.0443 (inactive).

`COCCOC(=O)N1C(=O)[C@@]2(c3ccccc31)[C@H](C(=O)NC[C@H](O)c1ccccc1)[C@H]1C(=O)O[C@H](c3ccccc3)[C@H](c3ccccc3)N1[C@@H]2c1ccc(OCCO)cc1`: the z-score is -3.37 (inactive).
